Assay [1] in a line: AP1 Signaling Pathway (AID 357; active = well fitted curve in either direction with a large enough effect, not every such curve was filed as active; also: % is scaled to controls: 0 for no effect and ±100 for the full control effect). The note with it: ME-180 AP-1-bla reporter, EGF-induced, beta-lactamase ratio, 5 h; at 38 µM (top of the series). In short, it runs like this: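 ME-180 cells with beta-lactamase reporter under AP-1 response element, stimulated with EC50 EGF; compounds tested in titration series, 5 h at 37 °C. CCF4 substrate added 2.5 h at room temperature; 460/530 nm emission ratio gave %activity and AC50.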

The target in assay [2] is Cytochrome P450 1A2 (Homo sapiens) (UniProt P05177). The assay can be described thus: p450-cyp1a2 (AID 410; calls by dose curve; also: potency is read from the fitted curve at half-maximal effect). The note with it: recombinant CYP1A2, luciferin-ME demethylation, luminescence; series mostly up to 57 µM. The method in brief: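 Luminescent readout of luciferin formed from Luciferin-ME by human CYP1A2; data normalized against complete inhibition by 57 uM furafylline. Enzyme 20nM, substrate 100uM at Km, 100mM KPO4 buffer, 60 min reaction at room temperature.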
Cytochrome P450 1A2 (Homo sapiens), sequence (P05177 whole entry, looked up): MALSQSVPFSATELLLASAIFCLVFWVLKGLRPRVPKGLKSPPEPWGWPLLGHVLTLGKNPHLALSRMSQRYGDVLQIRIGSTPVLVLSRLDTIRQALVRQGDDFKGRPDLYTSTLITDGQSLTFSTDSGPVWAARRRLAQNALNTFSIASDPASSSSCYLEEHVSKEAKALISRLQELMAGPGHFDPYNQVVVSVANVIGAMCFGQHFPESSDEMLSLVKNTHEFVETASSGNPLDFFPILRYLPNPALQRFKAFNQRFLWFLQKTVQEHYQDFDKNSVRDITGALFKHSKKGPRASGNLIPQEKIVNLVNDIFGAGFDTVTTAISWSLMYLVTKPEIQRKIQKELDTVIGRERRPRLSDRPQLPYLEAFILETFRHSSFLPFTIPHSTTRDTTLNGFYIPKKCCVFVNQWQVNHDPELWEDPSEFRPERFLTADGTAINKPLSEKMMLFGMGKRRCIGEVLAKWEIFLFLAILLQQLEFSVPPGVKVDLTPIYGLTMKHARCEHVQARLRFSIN

Assay [3] can be described thus: NFAT Signaling Pathway (AID 444; active = well fitted curve in either direction with a large enough effect, not every such curve was filed as active;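 also: carbachol stimulus at about its EC50 of 1 µM final; % is scaled to controls: 0 for no effect and ±100 for the full control effect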). The conditions noted are these: Jurkat NFAT-bla M1, carbachol, beta-lactamase ratio, 5 h; at 38 µM (top of the series). In short, it runs like this: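 Jurkat cells carrying an NFAT-driven β-lactamase reporter and co-transfected muscarinic M1 receptor were treated with compound plus carbachol (1 uM final, an EC50 level) for 5 h at 37 °C. CCF4 loading followed for 1 h at RT; 460/530 nm ratio gave %activity.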

Assay [4] concerns the target Glucocorticoid receptor (Homo sapiens) (UniProt P04150). The assay is described as follows: GR-GFP Redistribution (AID 450;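 active = compounds whose dose series gives a full or clear partial fitted curve of increased nuclear translocation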; also: potency is read from the fitted curve at half-maximal effect). The conditions noted are these: U2OS GR-GFP nuclear translocation, laser cytometry, 2 h.
For assay [5] the target is unchanged. The assay is described as follows: GR-EFC Redistribution (AID 451; calls by dose curve; also: potency is read from the fitted curve at half-maximal effect). The conditions noted are these: CHO-K1 GR-EFC translocation, beta-gal luminescence, 2 h. In short, it runs like this: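 CHO-K1 cells stably expressing nuclear-localized β-gal enzyme acceptor and GR fused C-terminally to the enzyme donor fragment; ligand-driven nuclear translocation restores β-gal by complementation. Compounds titrated up to 46 uM final, 2 h at 37 °C; luminescence read.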

Assay [6] addresses Mitogen-activated protein kinase 10 (Mus musculus) (UniProt Q61831). The assay is described as follows: JNK3 AlphaScreen Assay (AID 530; active = well fitted curve in either direction with a large enough effect, not every such curve was filed as active;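 also: kinase came from lysate of stimulated human HepG2 cells; signal reports phosphorylation of biotinylated GST-cJun 1-79 at Ser73 with 10 µM ATP; % is scaled to controls: 0 for no effect and ±100 for the full control effect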). The conditions noted are these: JNK3 lysate, c-Jun phosphorylation; series mostly up to 57.1 µM. In short, it runs like this:
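Inhibitors reduce antibody binding to phosphorylated biotin-cJun, lowering AlphaScreen luminescence. Lysates from HepG2 cells pre-activated by IL-1beta plus TNF-alpha supplied JNK3; compounds were titrated.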
On the technique in general: Bead proximity is the source of the signal in Alpha formats.

The target in assay [7] is 3',5'-cyclic-AMP phosphodiesterase 4B (Homo sapiens) (UniProt Q07343). The assay is described as follows: qHTS Assay for Inhibitors of PDE-IV (AID 607; active = well fitted activation curve with a large enough effect in the main read-out, with a control signal flat, not every such curve was filed as active; also: % of control where 0% means no effect). The conditions noted are these: HEK293 ACTOne CNG channel cells, membrane potential fluorescence; series mostly up to 22.9 µM. The method in brief: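 ACTOne HEK293 cells carry a modified cAMP-gated CNG channel and express endogenous PDE4; plated 1000 cells/well, compounds up to 22.9 uM final. Membrane-potential dye fluorescence (ex 535/em 590) was read; parental cells received 10 uM forskolin + 100 uM RO 20-1724.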
Background: In qHTS, concentration-response curves come from the screen itself.

The target of assay [8] is Guanine nucleotide-binding protein G(i) subunit alpha-1 (Homo sapiens) (UniProt P63096). The assay can be described thus: qHTS Assay for Inhibitors of RGS12 GoLoco Motif Activity (Green Fluorophore) (AID 879).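 Also: 0% = labeled peptide with Gαi1 and full inhibition = labeled peptide alone without protein; negative values mean loss of peptide binding seen as reduced polarization.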 The conditions noted are these: Galphai1/FITC-RGS12 GoLoco peptide, fluorescence polarization; series mostly up to 57.1 µM. The method in brief:
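Fluorescence polarization assay: 50 nM Gαi1 with 10 nM FITC-labeled RGS12 GoLoco peptide in 10 mM Tris pH 7.5, 150 mM NaCl, 0.1 mM GDP, 0.05% NP40, 10 min at room temperature with compound.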

For assay [9], the target named is Cytochrome P450 2C9 (Homo sapiens) (UniProt P11712). The assay can be described thus: qHTS Assay for Inhibitors and Substrates of Cytochrome P450 2C9 (AID 883). Also: nearly all actives have a fitted effect of over 60% in size. Also: potency is read from the fitted curve at half-maximal effect. The conditions noted are these: recombinant CYP2C9, luciferin-H luminescence, 60 min; series mostly up to 57.1 µM. The method in brief: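 Human CYP2C9 (10nM) hydroxylated Luciferin-H (100uM, at its KM) to luciferin in 25mM KPO4. Compound was preincubated 10 min at 37C, then NADPH regeneration started a 60 min reaction at 37C. Luminescence was read after detection reagent, normalized to 57uM sulphaphenazole.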
Cytochrome P450 2C9 (Homo sapiens), sequence (P11712 whole entry, looked up): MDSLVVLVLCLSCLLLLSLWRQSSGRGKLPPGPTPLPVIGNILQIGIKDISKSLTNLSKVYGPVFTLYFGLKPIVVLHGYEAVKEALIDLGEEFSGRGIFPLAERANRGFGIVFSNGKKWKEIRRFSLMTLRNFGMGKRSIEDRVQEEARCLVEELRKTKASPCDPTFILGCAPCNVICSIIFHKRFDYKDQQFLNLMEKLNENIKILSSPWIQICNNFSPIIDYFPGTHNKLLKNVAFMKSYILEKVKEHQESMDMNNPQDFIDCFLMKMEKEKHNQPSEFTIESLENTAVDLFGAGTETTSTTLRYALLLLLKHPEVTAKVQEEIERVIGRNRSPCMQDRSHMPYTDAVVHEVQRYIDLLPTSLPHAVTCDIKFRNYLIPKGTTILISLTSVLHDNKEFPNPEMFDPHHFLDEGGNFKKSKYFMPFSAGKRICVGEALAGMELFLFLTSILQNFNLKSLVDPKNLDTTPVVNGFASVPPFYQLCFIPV

Assay [10] has as its target Cytochrome P450 3A4 (Homo sapiens) (UniProt P08684). The assay is described as follows: qHTS Assay for Activators of Cytochrome P450 3A4 (AID 885). Also: nearly all actives have a fitted effect of over 65% in size. The note with it: recombinant CYP3A4, Luciferin-PPXE luminescence, 60 min; series mostly up to 57.1 µM. In short, it runs like this: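 20nM CYP3A4 + 25uM Luciferin-PPXE (=KM), 200mM KPO4; cpd 10 min RT; NADPH regen, 60 min RT; stop w/ detection buffer, 20 min; luminescence. Normalized to 57 uM ketoconazole.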

Assay [11] concerns the target Cytochrome P450 2D6 (Homo sapiens) (UniProt P10635). The assay can be described thus: qHTS Assay for Inhibitors and Substrates of Cytochrome P450 2D6 (AID 891). Also: potency is read from the fitted curve at half-maximal effect; nearly all actives have a fitted effect of over 60% in size. The note with it: recombinant CYP2D6, luciferin-ME EGE luminescence; series mostly up to 57.1 µM. In short, it runs like this: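 Human CYP2D6 (5 nM) with 30 uM Luciferin-ME EGE (at Km) in 100 mM KPO4, compound preincubated 10 min, then NADPH regeneration system for 60 min at room temperature. Luciferin read by luminescence; normalized to 1.43 uM quinidine.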

Assay [12] addresses Cytochrome P450 2C19 (Homo sapiens) (UniProt P33261). The assay can be described thus: qHTS Assay for Inhibitors and Substrates of Cytochrome P450 2C19 (AID 899). Also: potency is read from the fitted curve at half-maximal effect; nearly all actives have a fitted effect of over 60% in size. The note with it: recombinant CYP2C19, luciferin-H EGE luminescence; series mostly up to 57.1 µM. In short, it runs like this:
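Human CYP2C19 (5nM) with Luciferin-H EGE at 10uM (its KM) in 50mM KPO4 was preincubated with compound for 10 min at 37C. NADPH regeneration started a 60 min 37C reaction. Luciferin was read by luminescence, normalized to 57uM ketoconazole.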

A short description of assay [13]: qHTS Assay for Identification of Small Molecule Agonists for Thrombopoietin (TPO) Signaling Pathway (AID 917). Also: potency is read from the fitted curve at half-maximal effect. The note with it: TPO signaling pathway reporter cells, agonist qHTS, stimulated with TPO at its EC50; series mostly up to 38.5 µM. The method in brief:
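IL-3-dependent murine pro-B Ba/F3 cells, stably transfected with human TPO receptor and GpIIb-promoter luciferase, are incubated 24 hrs at 37 C with test compound and 26 pM TPO; luciferase signal is read after 10 min at room temperature.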

Assay [14] has as its target Muscarinic acetylcholine receptor M1 (Rattus norvegicus) (UniProt P08482). The assay is described as follows: qHTS Assay for Antagonists of Acetylcholine Muscarinic M1 Receptor: Measurement of IP-One Response (AID 944). Also: nearly all actives have a fitted effect of over 75% in size. The note with it: CHO-M1 cells, IP-One HTRF, antagonist mode; series mostly up to 46.1 µM. In short, it runs like this: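 M1-CHO (rat), 2000 cells/well, overnight recovery; cpd 10 min; carbachol EC80 (200 nM), 30 min, HEPES buffer + 50 mM LiCl pH 7.4; IP-One HTRF, Ex 337, Em 620/665 nm.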

Assay [15] concerns the target Pyruvate kinase (Leishmania mexicana) (UniProt Q27686). The assay can be described thus: qHTS Validation Assay for Inhibitors of Leishmania Mexicana Pyruvate Kinase (AID 945). Also: potency is read from the fitted curve at half-maximal effect. The note with it: purified L. mexicana pyruvate kinase, enzyme activity, E451W mutant enzyme; series mostly up to 57.5 µM. In short, it runs like this: (§1)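 Read-out: luminescence from PKLight stop/detection reagent, data normalized to DMSO. Reaction: 0.2 nM E451W LmPYK, 0.5 mM PEP, 0.1 mM ADP, pH 7.2, 1 h room temperature.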

Assay [16] addresses Pyruvate kinase PKM (Homo sapiens) (UniProt P14618). The assay is described as follows: qHTS Assay for Inhibitors of Human Muscle Pyruvate Kinase (AID 958). The note with it: purified human PKM enzyme activity. The method in brief: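 Luminescence from a luciferase ATP-detection/stop reagent reported PKM2 activity. Reactions contained 0.1 nM purified human enzyme, 0.5 mM PEP, 0.1 mM ADP and 7 mM MgCl2 at pH 7.2, run 1 h at RT.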

Assay [17] deals with Pyruvate kinase (Leishmania mexicana) (UniProt Q27686). The assay can be described thus: qHTS Validation Assay for Activators of Leishmania Mexicana Pyruvate Kinase (AID 959). The note with it: purified L. mexicana pyruvate kinase, enzyme activity; series mostly up to 57.5 µM. In short, it runs like this:
as §1

In assay [18] the target is Alpha-galactosidase A (Homo sapiens) (UniProt P06280). The assay is described as follows: Counterscreen for Glucocerebrosidase Inhibitors: qHTS Assay for Human alpha-Galactosidase at pH 4.5 (AID 992). Also: 0% is about no effect. The conditions noted are these: purified enzyme, fluorogenic substrate; series mostly up to 76.9 µM. The method in brief: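 Enzyme at 2 nM final was combined with compound (0.7 nM to 77 uM) and 80 uM 4-methylumbelliferyl alpha-D-galactopyranoside in 50 mM citric acid, 0.005% Tween-20, pH 4.5. After 20 min at room temperature, fluorescence was read (Ex 365/Em 440 nm); AC50 came from Hill fits.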
(In general: A counterscreen serves to expose hits that act by an unwanted route or on another target.)

Assay [19] addresses alpha-glucosidase (Oryza sativa, rice) (UniProt Q653V4). The assay is described as follows: Counterscreen for Glucocerebrosidase Inhibitors: qHTS Assay for Rice alpha-Glucosidase at pH 5.0 (AID 997).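 Also: 0% = full activity with enzyme and -100% = basal without enzyme.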 The note with it: rice alpha-glucosidase enzyme activity; series mostly up to 76.9 µM. In short, it runs like this:
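Rice alpha-glucosidase (4 nM final) with 400 uM 4-methylumbelliferyl-alpha-D-glucopyranoside in citrate buffer pH 5.0, 20 min at room temperature, stopped at pH 10; fluorescence 365/440 nm, compounds 0.7 nM–77 uM, AC50 from Hill fits.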

For assay [20], the target named is DNA dC->dU-editing enzyme APOBEC-3G (Homo sapiens) (UniProt Q9HC16). The assay is described as follows: qHTS for inhibitors of Vif-A3G interactions: Validation (AID 588379). Also: 0% is about no effect. The conditions noted are these: Vif-A3G protein interaction assay; series mostly up to 46.1 µM. The method in brief:
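HeLa cells stably expressing Vif and A3G-eYFP, 700 cells/well, incubated overnight at 37 deg C, then exposed to compound overnight at 37 deg C. Inhibition of Vif-mediated degradation read as increased yellow fluorescence (Ex 488/Em 500-530) by laser-scanning cytometry.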

For assay [21], the system named is Zika virus NS2B-NS3 protease. The assay is described as follows: Primary screen GU AMC qHTS for Zika virus inhibitors (AID 1347154).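 Also: 0% = no-inhibitor control and -100% = no-enzyme control; nearly all actives have a fitted effect of over 70% in size.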 The conditions noted are these: Zika NS2B-NS3 unlinked protease, AMC fluorogenic substrate; series mostly up to 54.1 µM. In short, it runs like this: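 Unlinked Zika NS2B hydrophilic domain/NS3 protease domain noncovalent complex (25 nM final) in 10 mM Tris-HCl pH 8.0, 0.01% Tween 20, with AMC peptide substrate. Fluorescence (ex 340, em 450 nm) change over 15 min, room temperature; percent inhibition fitted to 4-parameter Hill equation.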

A short description of assay [22]: Primary qHTS for small molecule stabilizers of the endoplasmic reticulum resident proteome: Secreted ER Calcium Modulated Protein (SERCaMP) assay (AID 1508630). Also: % is scaled to controls: 0 for no effect and ±100 for the full control effect. The conditions noted are these: SH-SY5Y GLuc-SERCaMP (Gaussia luciferase released on ER calcium loss) secretion, thapsigargin, luminescence; series mostly up to 38.4 µM. The method in brief: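 GLuc-SERCaMP-expressing SH-SY5Y cells, pretreated 16 h with compound, are challenged with thapsigargin to empty ER calcium stores; after 4 h, coelenterazine is added directly to the medium and luminescence is imaged.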

Where “and” joins values, the source holds several entries; their conditions need not be identical. Equal entries are not always repeated. Inconclusive results are not listed. More than one record can exist for a structure, and the calls need not agree. Calls of active or inactive are those of the source. Unless noted, calls follow the shape of the dose curve; as a rule, active = well fitted curve in the direction sought with a large enough effect; inconclusive = small, poorly fitted or top-dose-only effect, or another doubt; inactive = no such curve, though single readings can be large; an effect the other way counts as inactive or inconclusive.

Glucocorticoid receptor (Homo sapiens), sequence (P04150 whole entry, looked up, the tested form may be a part): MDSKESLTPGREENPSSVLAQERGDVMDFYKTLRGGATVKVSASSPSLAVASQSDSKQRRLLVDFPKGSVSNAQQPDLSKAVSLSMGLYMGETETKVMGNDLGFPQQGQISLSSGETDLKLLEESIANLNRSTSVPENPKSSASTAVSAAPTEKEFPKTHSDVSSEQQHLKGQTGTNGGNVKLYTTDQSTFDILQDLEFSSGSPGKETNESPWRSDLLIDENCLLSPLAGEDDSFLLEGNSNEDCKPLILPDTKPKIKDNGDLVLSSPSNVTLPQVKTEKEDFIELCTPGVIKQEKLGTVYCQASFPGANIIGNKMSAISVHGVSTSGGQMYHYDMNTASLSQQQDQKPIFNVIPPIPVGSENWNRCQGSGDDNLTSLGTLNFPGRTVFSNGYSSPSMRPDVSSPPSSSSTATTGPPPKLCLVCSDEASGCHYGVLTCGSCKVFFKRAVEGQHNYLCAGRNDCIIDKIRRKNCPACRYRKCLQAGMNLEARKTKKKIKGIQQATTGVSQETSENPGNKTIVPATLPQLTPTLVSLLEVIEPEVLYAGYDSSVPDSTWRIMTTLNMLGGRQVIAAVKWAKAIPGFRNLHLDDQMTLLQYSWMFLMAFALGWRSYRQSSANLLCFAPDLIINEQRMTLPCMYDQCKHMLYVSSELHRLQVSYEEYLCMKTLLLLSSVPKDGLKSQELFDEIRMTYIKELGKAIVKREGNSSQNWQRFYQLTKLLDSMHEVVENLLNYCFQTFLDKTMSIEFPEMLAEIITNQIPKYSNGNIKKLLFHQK
Pyruvate kinase (Leishmania mexicana), sequence (Q27686 2-499 E452W): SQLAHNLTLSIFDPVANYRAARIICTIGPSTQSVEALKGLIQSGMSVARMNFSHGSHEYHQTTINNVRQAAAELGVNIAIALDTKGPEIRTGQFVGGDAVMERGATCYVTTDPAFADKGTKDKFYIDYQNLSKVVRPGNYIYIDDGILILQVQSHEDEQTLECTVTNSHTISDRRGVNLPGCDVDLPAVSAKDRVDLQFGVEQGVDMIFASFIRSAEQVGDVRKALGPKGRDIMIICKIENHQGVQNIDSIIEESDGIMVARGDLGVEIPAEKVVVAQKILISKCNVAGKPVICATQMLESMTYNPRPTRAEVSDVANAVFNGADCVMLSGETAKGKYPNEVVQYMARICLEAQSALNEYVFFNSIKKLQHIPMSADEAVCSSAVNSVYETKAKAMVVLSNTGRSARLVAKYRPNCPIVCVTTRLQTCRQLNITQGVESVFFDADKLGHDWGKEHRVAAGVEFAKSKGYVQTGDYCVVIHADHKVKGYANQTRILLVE
Muscarinic acetylcholine receptor M1 (Rattus norvegicus), sequence (P08482 whole entry, looked up): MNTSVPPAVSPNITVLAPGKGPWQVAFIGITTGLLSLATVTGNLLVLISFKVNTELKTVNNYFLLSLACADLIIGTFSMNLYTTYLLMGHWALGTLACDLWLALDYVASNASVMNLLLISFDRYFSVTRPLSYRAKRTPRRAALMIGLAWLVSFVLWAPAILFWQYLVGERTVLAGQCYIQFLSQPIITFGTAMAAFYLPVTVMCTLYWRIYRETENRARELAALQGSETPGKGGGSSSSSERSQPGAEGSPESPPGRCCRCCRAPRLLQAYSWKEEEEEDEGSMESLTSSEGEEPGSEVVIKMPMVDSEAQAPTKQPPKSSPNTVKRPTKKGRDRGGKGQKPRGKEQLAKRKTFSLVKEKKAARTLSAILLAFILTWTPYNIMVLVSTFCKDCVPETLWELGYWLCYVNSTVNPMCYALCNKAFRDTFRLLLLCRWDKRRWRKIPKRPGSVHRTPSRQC
Pyruvate kinase PKM (Homo sapiens), sequence (P14618 whole entry, looked up): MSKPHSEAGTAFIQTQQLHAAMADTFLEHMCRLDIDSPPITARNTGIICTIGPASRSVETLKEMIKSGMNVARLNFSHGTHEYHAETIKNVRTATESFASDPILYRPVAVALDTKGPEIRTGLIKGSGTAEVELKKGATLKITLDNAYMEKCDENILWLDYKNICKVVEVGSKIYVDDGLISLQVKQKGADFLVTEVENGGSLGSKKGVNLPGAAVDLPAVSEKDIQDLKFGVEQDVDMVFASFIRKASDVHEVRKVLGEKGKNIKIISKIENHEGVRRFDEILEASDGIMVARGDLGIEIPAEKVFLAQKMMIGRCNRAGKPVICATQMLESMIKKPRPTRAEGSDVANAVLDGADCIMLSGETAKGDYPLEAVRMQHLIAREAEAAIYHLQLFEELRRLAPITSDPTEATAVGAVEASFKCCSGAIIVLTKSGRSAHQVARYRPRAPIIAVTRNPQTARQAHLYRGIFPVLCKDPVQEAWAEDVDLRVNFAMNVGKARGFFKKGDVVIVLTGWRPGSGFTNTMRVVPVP
Cytochrome P450 3A4 (Homo sapiens), sequence (P08684 whole entry, looked up): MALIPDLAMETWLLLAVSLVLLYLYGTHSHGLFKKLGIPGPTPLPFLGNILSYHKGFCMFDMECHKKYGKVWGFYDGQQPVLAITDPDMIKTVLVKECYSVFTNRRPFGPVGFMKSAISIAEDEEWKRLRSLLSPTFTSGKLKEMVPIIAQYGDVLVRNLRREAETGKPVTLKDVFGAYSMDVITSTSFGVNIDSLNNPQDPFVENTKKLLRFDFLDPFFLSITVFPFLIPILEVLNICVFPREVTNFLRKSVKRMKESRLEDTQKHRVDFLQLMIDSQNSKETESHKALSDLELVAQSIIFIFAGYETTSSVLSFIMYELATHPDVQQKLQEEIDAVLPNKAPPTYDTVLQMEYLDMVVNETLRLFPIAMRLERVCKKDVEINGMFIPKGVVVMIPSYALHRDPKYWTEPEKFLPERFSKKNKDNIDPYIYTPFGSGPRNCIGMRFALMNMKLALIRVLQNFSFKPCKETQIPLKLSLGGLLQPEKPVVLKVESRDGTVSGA
DNA dC->dU-editing enzyme APOBEC-3G (Homo sapiens), sequence (Q9HC16 whole entry, looked up): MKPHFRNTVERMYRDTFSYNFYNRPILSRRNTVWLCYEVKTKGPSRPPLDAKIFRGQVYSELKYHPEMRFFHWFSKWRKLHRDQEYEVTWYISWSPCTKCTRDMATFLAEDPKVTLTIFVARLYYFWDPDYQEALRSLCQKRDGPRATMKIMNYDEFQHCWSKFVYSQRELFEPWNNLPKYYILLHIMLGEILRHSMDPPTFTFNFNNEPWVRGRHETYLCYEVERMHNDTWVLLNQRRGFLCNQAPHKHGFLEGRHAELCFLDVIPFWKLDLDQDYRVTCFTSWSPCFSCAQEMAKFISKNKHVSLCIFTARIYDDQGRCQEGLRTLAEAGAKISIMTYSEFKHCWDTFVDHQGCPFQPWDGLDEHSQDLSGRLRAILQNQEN
Cytochrome P450 2D6 (Homo sapiens), sequence (P10635 whole entry, looked up): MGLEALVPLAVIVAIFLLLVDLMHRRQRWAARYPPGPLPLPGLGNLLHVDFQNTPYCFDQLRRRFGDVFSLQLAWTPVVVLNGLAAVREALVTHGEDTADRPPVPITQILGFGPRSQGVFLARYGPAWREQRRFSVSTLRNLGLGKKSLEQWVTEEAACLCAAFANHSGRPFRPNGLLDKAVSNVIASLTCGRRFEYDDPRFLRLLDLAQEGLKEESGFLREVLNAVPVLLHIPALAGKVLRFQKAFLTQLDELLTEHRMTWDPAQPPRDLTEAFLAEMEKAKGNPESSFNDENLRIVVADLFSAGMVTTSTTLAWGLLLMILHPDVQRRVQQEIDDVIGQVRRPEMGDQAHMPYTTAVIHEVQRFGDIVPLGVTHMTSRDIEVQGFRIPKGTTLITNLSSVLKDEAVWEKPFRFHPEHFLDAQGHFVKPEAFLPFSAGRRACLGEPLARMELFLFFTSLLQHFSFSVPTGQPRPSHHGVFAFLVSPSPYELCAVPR

For `Cc1cccc(/C=C\c2ccccc2)n1`, the activity change, negative = inhibition in assay [1] was -0.643% (inactive); in [3], -3.22% (inactive). Further, the Potency in assay [2] is 631 nM (active) and 398 nM (active); in assay [4] it was > 46 µM (inactive); in assay [5], > 46 µM (inactive); in assay [9], “inactive and 3.98 µM (active)”; in assay [11], 794 nM (active); in assay [12], 501 nM (active). Moreover, the Potency in [13] is 2 µM (active); in [15], 15.8 µM (active); in [16], 15.8 µM (active). Further, the Potency entry in assay [6], in [7], in assay [10], in assay [14], in assay [17] and in assay [20] was “inactive” in each case. Besides, the Potency result in [21] and in [22] was “inactive” throughout. Further, the outcome in assay [8], in assay [18] and in assay [19] was inactive.
